As a reminder, the AC50 is the concentration at which the activity in the assay is half-maximal.

The source of these data is PubChem BioAssay (EPA / NIEHS).

Calls of active or inactive are those of the source. Rule for the calls: active = hit-call score of the fitted dose curve at least 0.9, where 1 is the maximum; inactive = score below 0.9.

Holding throughout (conditions): mRNA level, 48 h; actives raise or lower the signal
Read-out in one assay: CYP4A11 (gene 1579)
The assay is described as follows: LTEA_HepaRG_CYP4A11: Life Technologies and Expression Analysis (LTEA) Assay for CYP4A11 using HepaRG (AID 2283486). The gist of the method:
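Human hepatic HepaRG cultures receive duplicate 48 h exposures across a concentration-response series topping at 100 uM. Expression changes in CYP4A11 are measured by qRT-PCR relative to DMSO controls.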

Read-out in assay [1]: Cytochrome P450 3A4 (Homo sapiens) (UniProt P08684)
The assay is described as follows: LTEA_HepaRG_CYP3A4: Life Technologies and Expression Analysis (LTEA) Assay for CYP3A4 using HepaRG (AID 2283487). The procedure, abridged:
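Differentiated HepaRG cells, plated 48 h, then dosed 48 h in serum-free induction medium with 0.5% DMSO, 8 half-log concentrations up to 100 uM, duplicate. CYP3A4 mRNA by qRT-PCR, normalized to ACTB/GAPDH/POLR2A; bidirectional fit versus DMSO.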

Read-out in assay [2]: DNA damage-inducible transcript 3 (DDIT3), DDIT3 (gene 1649)
In words: LTEA_HepaRG_DDIT3: Life Technologies and Expression Analysis (LTEA) Assay for DNA damage-inducible transcript 3 (DDIT3) using HepaRG (AID 2283488). The procedure, abridged: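 Differentiated human HepaRG cells in serum-free induction medium were exposed in duplicate for 48 h to 8 concentrations (top 100 uM, half-log steps, 0.5% DMSO). DDIT3 mRNA measured by TaqMan qRT-PCR, normalized to ACTB/GAPDH/POLR2A; bidirectional fit versus DMSO.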

Read-out in assay [3]: Pro-epidermal growth factor (Homo sapiens) (UniProt P01133)
The assay is described as follows: LTEA_HepaRG_EGF: Life Technologies and Expression Analysis (LTEA) Assay for Epidermal growth factor (EGF) using HepaRG (AID 2283489). The procedure, abridged:
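Concentration-response mRNA assay: HepaRG cells dosed 48 h (max 100 uM, 0.5% DMSO), EGF measured by qRT-PCR and normalized to ACTB/GAPDH/POLR2A.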

Read-out in assay [4]: Early growth response protein 1 (EGR1) transcription factor, EGR1 (gene 1958)
The assay is described as follows: LTEA_HepaRG_EGR1: Life Technologies and Expression Analysis (LTEA) Assay for Early growth response protein 1 (EGR1) transcription factor using HepaRG (AID 2283490). The gist of the method: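 Read-out is EGR1 mRNA level by qRT-PCR, normalized to three housekeeping genes and analysed for gain or loss of signal against 0.5% DMSO. Source cells: human HepaRG, treated 48 h at up to 100 uM in half-log dilutions.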

Read-out in assay [5]: Ezrin (EZR), EZR (gene 7430)
In words: LTEA_HepaRG_EZR: Life Technologies and Expression Analysis (LTEA) Assay for Ezrin (EZR) using HepaRG (AID 2283491). The gist of the method:
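EZR transcript levels came from Fluidigm qRT-PCR and were normalized to three housekeeping genes after 48 h chemical exposure of HepaRG cells. Dosing used an 8-point half-log series with a 100 uM top concentration in 0.5% DMSO, tested in duplicate; both directions were fitted versus vehicle.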

Read-out in assay [6]: Cytochrome P450 3A7 (Homo sapiens) (UniProt P24462)
In words: LTEA_HepaRG_CYP3A7: Life Technologies and Expression Analysis (LTEA) Assay for CYP3A7 using HepaRG (AID 2283492). The gist of the method: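 qRT-PCR of CYP3A7 in HepaRG lysates after 48 h treatment; concentration-response (8 points, max 100 uM) analysed bidirectionally relative to 0.5% DMSO controls.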

Read-out in another assay: CYP3A5 (gene 1577)
The assay is described as follows: LTEA_HepaRG_CYP3A5: Life Technologies and Expression Analysis (LTEA) Assay for CYP3A5 using HepaRG (AID 2283493). The gist of the method: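 Differentiated HepaRG cells in serum-free induction medium were dosed 48 h with test chemicals (8-point half-log series, top 100 uM, 0.5% DMSO, duplicate). CYP3A5 mRNA measured by qRT-PCR, normalized to ACTB, GAPDH, POLR2A; bidirectional fit versus DMSO.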

Read-out in assay [7]: Fatty Acid-Binding Protein 1 (FABP1), FABP1 (gene 2168)
In words: LTEA_HepaRG_FABP1: Life Technologies and Expression Analysis (LTEA) Assay for Fatty Acid-Binding Protein 1 (FABP1) using HepaRG (AID 2283494). The gist of the method: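 HepaRG, 48 h post-plating switched to serum-free induction medium, then dosed 48 h (duplicate, 8 pts, ≤100 uM, 0.5% DMSO). RNA → Fluidigm TaqMan qRT-PCR, FABP1 normed to ACTB/GAPDH/POLR2A. Bidirectional curve fit vs DMSO.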

Read-out in assay [8]: Cytochrome P450 4A22 (Homo sapiens) (UniProt Q5TCH4)
In words: LTEA_HepaRG_CYP4A22: Life Technologies and Expression Analysis (LTEA) Assay for Cytochrome P450 4A22 (CYP4A22) using HepaRG (AID 2283495). The procedure, abridged: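 Concentration-response (8 points, max 100 uM, 0.5% DMSO) in human HepaRG liver cells after 48 h exposure. CYP4A22 mRNA by TaqMan qRT-PCR with housekeeping-gene normalization.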

Read-out in assay [9]: Cytochrome P450 7A1 (Homo sapiens) (UniProt P22680)
In words: LTEA_HepaRG_CYP7A1: Life Technologies and Expression Analysis (LTEA) Assay for Cytochrome P450 7A1 (CYP7A1) using HepaRG (AID 2283496). The procedure, abridged: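 Gene expression endpoint in human HepaRG liver cells treated for 48 h with test chemicals (up to 100 uM, 0.5% DMSO). Values come from bidirectional concentration-response fitting versus DMSO.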

Read-out in assay [10]: Glutathione S-Transferase (GSTA2), GSTA2 (gene 2939)
The assay is described as follows: LTEA_HepaRG_GSTA2: Life Technologies and Expression Analysis (LTEA) Assay for Glutathione S-Transferase (GSTA2) using HepaRG (AID 2283497). The gist of the method: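 HepaRG, 48 h dosing, 8-pt half-log CRC from 100 uM, 0.5% DMSO vehicle, n=2; RNA → Fluidigm TaqMan qRT-PCR; GSTA2 vs ACTB/GAPDH/POLR2A; gain/loss fit vs DMSO.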

Read-out in assay [11]: Glutamate-cysteine ligase regulatory (GCLM), GCLM (gene 2730)
In words: LTEA_HepaRG_GCLM: Life Technologies and Expression Analysis (LTEA) Assay for Glutamate-cysteine ligase regulatory (GCLM) using HepaRG (AID 2283500). The procedure, abridged: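 Differentiated human HepaRG cells exposed 48 h in serum-free induction medium to 8-point half-log concentrations (top 100 uM, 0.5% DMSO), in duplicate. GCLM mRNA quantified by qRT-PCR, normalized to ACTB, GAPDH, POLR2A; bidirectional fitting versus DMSO.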

Read-out in assay [12]: Heat shock 70 kDa protein 1 (HSPA1A), gene 3303
In words: LTEA_HepaRG_HSPA1A: Life Technologies and Expression Analysis (LTEA) Assay for Heat shock 70 kDa protein 1 (HSPA1A) using HepaRG (AID 2283502). The gist of the method:
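Differentiated human HepaRG cells in serum-free induction medium were exposed in duplicate for 48 h to eight concentrations (top 100 uM, half-log steps, 0.5% DMSO). HSPA1A mRNA was quantified by qRT-PCR, normalized to ACTB, GAPDH and POLR2A, and fitted bidirectionally against DMSO.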

Read-out in assay [13]: Hypoxia-inducible factor 1-alpha (Homo sapiens) (UniProt Q16665)
In words: LTEA_HepaRG_HIF1A: Life Technologies and Expression Analysis (LTEA) Assay for Hypoxia-inducible factor 1 (HIF1A) Trancription factor using HepaRG (AID 2283503).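 Note: HIF1A transcript by TaqMan qRT-PCR normalized to ACTB GAPDH and POLR2A.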 The procedure, abridged:
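HepaRG, 48 h exposure, 8-pt half-log series from 100 uM, 0.5% DMSO vehicle, duplicates. Readout: HIF1A transcript by qRT-PCR (Fluidigm array), housekeeping-normalised. Bidirectional curve fit vs DMSO baseline.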

Read-out in assay [14]: 3-Hydroxy-3-Methylglutaryl-CoA Synthase 2 (HMGCS2), HMGCS2 (gene 3158)
In words: LTEA_HepaRG_HMGCS2: Life Technologies and Expression Analysis (LTEA) Assay for 3-Hydroxy-3-Methylglutaryl-CoA Synthase 2 (HMGCS2) using HepaRG (AID 2283504). The gist of the method: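 This steatosis marker was read as HMGCS2 mRNA change in HepaRG cells treated 48 h with up to 100 uM chemical. Normalisation used housekeeping genes; activity in either direction was fitted relative to 0.5% DMSO vehicle.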

Read-out in the next assay: HGF (gene 3082)
In words: LTEA_HepaRG_HGF: Life Technologies and Expression Analysis (LTEA) Assay for Hepatocyte Growth Facto (HGF) using HepaRG (AID 2283505). The gist of the method:
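Using HepaRG monolayers kept in 0.5% DMSO, chemicals were tested in duplicate over eight half-log concentrations from 100 uM for 48 h. Endpoint: HGF mRNA change relative to DMSO, normalized to ACTB/GAPDH/POLR2A.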

Read-out in assay [15]: Glutamate-cysteine ligase catalytic (GCLC), GCLC (gene 2729)
In words: LTEA_HepaRG_GCLC: Life Technologies and Expression Analysis (LTEA) Assay for Glutamate-cysteine ligase catalytic (GCLC) using HepaRG (AID 2283498). The procedure, abridged:
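Read-out is GCLC transcript level by Fluidigm-based TaqMan qRT-PCR, normalized to three housekeeping genes and fitted in both directions relative to 0.5% DMSO. Human HepaRG cells received chemicals for 48 h, up to 100 uM.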

Read-out in assay [16]: growth arrest and DNA damage 45 (GADD45G), GADD45G (gene 10912)
In words: LTEA_HepaRG_GADD45G: Life Technologies and Expression Analysis (LTEA) Assay for growth arrest and DNA damage 45 (GADD45G) using HepaRG (AID 2283499). The gist of the method:
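Concentration-response in HepaRG: 48 h dosing, 0.5% DMSO, highest level 100 uM. GADD45G expression by qRT-PCR, normalised to endogenous controls; bidirectional fit to DMSO.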

Read-out in assay [17]: Glutathione S-transferase M3 (GSTM3), GSTM3 (gene 2947)
In words: LTEA_HepaRG_GSTM3: Life Technologies and Expression Analysis (LTEA) Assay for Glutathione S-transferase M3 (GSTM3) using HepaRG (AID 2283501). The procedure, abridged:
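Expression of GSTM3 is determined by qRT-PCR in human liver HepaRG cells treated 48 h with an 8-point half-log range from 100 uM in 0.5% DMSO.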

Cytochrome P450 3A4 (Homo sapiens), sequence (P08684 whole entry, looked up): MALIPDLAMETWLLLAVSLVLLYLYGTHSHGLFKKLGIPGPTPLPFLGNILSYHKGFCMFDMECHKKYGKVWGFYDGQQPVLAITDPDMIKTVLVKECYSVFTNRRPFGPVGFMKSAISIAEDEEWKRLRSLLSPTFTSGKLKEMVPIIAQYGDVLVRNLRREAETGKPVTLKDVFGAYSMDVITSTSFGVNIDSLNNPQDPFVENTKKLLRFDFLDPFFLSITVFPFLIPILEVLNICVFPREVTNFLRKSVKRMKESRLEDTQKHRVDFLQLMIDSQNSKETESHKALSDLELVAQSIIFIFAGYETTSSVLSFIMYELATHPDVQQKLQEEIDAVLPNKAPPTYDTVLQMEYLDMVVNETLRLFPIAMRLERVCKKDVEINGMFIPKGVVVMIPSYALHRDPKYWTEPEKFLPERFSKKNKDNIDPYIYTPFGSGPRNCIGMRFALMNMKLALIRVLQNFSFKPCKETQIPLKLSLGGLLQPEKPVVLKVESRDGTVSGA
Cytochrome P450 3A7 (Homo sapiens), sequence (P24462 whole entry, looked up): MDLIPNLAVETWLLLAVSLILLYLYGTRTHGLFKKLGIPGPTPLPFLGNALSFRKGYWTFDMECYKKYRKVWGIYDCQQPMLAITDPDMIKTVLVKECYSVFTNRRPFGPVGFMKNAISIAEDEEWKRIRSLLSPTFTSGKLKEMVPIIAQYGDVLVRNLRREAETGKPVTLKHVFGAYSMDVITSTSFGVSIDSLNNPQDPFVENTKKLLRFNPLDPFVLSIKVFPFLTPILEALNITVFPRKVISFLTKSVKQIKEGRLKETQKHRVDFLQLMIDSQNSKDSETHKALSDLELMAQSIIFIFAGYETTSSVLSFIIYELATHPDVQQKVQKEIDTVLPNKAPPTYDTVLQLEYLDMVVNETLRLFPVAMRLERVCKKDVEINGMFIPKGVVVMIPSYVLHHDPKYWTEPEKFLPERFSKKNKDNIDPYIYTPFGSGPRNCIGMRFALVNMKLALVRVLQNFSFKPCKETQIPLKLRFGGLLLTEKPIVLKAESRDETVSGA
Hypoxia-inducible factor 1-alpha (Homo sapiens), sequence (Q16665 whole entry, looked up): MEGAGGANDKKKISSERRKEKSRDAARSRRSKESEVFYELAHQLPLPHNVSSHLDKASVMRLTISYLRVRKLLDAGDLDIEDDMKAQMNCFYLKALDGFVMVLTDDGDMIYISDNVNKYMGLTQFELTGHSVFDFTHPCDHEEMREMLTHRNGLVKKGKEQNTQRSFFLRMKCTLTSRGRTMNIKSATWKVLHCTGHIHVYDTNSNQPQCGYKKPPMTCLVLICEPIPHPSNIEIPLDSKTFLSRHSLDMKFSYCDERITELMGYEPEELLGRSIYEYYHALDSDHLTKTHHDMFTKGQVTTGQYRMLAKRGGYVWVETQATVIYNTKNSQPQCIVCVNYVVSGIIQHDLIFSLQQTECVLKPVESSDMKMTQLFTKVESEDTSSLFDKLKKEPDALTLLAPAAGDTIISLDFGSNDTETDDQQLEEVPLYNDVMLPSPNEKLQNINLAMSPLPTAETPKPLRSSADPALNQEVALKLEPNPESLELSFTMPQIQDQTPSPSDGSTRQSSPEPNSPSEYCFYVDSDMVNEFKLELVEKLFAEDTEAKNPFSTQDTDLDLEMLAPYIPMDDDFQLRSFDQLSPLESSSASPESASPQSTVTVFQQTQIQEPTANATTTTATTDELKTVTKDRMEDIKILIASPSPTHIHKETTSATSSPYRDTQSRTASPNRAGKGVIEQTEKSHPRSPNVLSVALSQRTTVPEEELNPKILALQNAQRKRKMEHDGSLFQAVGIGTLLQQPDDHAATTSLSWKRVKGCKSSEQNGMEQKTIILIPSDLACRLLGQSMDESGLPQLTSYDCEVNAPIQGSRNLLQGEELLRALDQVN

Turning to `CCOCCOC(C)=O`, the compound was classed as inactive (in the assay with CYP4A11 (gene 1579); in assay [1]; in assay [2]; in assay [3]; in assay [4]; in [5]). The outcome (in assay [6]; with CYP3A5 (gene 1577); in [7]; in assay [8]; in [9]; in assay [10]) was inactive. The result (in [11]; in assay [12]; in assay [13]; in [14]; in the assay with HGF (gene 3082)) was inactive.

Regarding `Nc1ccc(-c2ccc(N)cc2)cc1`, the AC50 with CYP4A11 (gene 1579) was 33.1 µM (active); in [8], 8.3 µM (active); in assay [9], 1.44 µM (active). For the same compound, the compound was called inactive (in assay [1]; in [2]; in [3]; in [4]; in [5]; with CYP3A5 (gene 1577)). Moreover, the outcome in assay [7], in [10], in assay [15], in assay [16], in assay [11] and in assay [17] was inactive. In addition, the outcome (in [12]; in assay [13]; in assay [14]; with HGF (gene 3082)) was inactive.

With `c1cc2ccc3cccc4ccc(c1)c2c34`, the call (with CYP4A11 (gene 1579); in assay [2]; in assay [3]; in assay [4]; in assay [5]; in the assay with CYP3A5 (gene 1577)) was inactive. Also, the outcome in [7], in assay [8], in assay [9], in [10], in assay [15] and in assay [11] was inactive. The call (in [12]; in assay [13]; in assay [14]; in the assay with HGF (gene 3082)) was inactive.

For `Oc1ccc(Cl)cc1Cl`, the compound was classed as inactive (in the assay with CYP4A11 (gene 1579); in [1]; in assay [2]; in [3]; in [4]; in [5]). In addition, the call (in [6]; with CYP3A5 (gene 1577); in assay [7]; in assay [8]; in assay [9]; in [10]) was inactive. Also, the compound was classed as inactive (in assay [11]; in [17]; in assay [12]; in assay [13]; in [14]; with HGF (gene 3082)).

With `CCNc1nc(NC(C)C)nc(SC)n1`, the AC50 was 50 µM (active) in the assay with CYP4A11 (gene 1579); 2.44 µM (active) in assay [1]; 28.3 µM (active) in [7]; 35.5 µM (active) in assay [9]; 50 µM (active) in assay [14]. The compound was called inactive (in [2]; in assay [3]; in assay [4]; in [5]; in [6]; with CYP3A5 (gene 1577)). The compound was classed as inactive (in [8]; in assay [10]; in assay [11]; in [12]; in assay [13]; with HGF (gene 3082)).
